Activity calls are given as the source filed them. How the source made its calls: active means hit-call score of the fitted dose curve at least 0.9, where 1 is the maximum; inactive means score below 0.9.

CYP2E1, CYP2E1 (gene 1571), sequence (P05181 whole entry, looked up): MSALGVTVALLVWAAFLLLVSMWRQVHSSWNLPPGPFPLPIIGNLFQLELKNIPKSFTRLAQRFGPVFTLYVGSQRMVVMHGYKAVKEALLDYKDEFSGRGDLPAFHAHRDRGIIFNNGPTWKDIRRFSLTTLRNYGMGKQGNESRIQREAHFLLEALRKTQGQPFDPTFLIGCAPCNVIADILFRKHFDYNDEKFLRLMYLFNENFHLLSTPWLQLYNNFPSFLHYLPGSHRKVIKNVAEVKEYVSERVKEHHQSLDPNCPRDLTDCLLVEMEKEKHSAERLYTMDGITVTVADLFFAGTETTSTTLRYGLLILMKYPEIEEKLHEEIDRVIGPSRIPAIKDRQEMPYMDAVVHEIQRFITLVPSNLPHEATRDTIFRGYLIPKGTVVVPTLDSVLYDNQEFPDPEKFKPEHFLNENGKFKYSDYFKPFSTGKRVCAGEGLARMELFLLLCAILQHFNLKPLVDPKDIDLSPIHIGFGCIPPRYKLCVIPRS

This experiment concerns the target CYP2E1, CYP2E1 (gene 1571) (UniProt P05181). Put plainly: ERF_FR_ADME_hCYP2E1: Eurofins (ERF) CYP450-related Enzyme Activity (ADME) Assay for CYP2E1. How it is done:
ERF_FR_ADME_hCYP2E1 is a biochemical, single-readout assay that uses extracted gene-proteins in a cell-free assay. Measurements were taken 0.16 hour after chemical dosing in a 96-well plate. See CYP2E1 inhibition (recombinant, EC substrate).ERF_FR_ADME_hCYP2E1 is an assay component calculated from the ERF_FR_ADME_hCYP2E1 assay. It is designed to measure enzyme activity using a type of enzyme reporter as detected by peak area response of 6-hydroxychlorzoxazone with HPLC-MS/MS technology.Data from the assay component ERF_FR_ADME_hCYP2E1 was analyzed at the assay endpoint, ERF_FR_ADME_hCYP2E1, in the positive analysis fitting direction relative to acetonitrile as the negative control and baseline of activity. Using a type of enzyme reporter, loss-of-signal activity can be used to understand changes in enzymatic activity as they relate to gene CYP2E1. To generalize the intended target to other relatable targets, this assay endpoint is annotated to the cyp intended target family, where the subfamily is steroidogenesis-related.
Assay is performed using 20 uM chlorzoxazone, cells are pre-incubated for 5 minutes, and then 10 minutes incubation with NADPH at 37C.
For the compound `COc1cc(/C=C/C(=O)CC(=O)/C=C/c2ccc(O)c(OC)c2)ccc1O`, the concentration at half-maximal activity (AC50) is 1.08 µM (active). For `COc1cc(CCC(=O)CC(=O)CCc2ccc(O)c(OC)c2)ccc1O`, the concentration at half-maximal activity (AC50) was 1.24 µM (active). `O=C(/C=C/c1ccc(O)cc1)CC(=O)/C=C/c1ccc(O)cc1`: the AC50 is 1.15 µM (active).

(Values after PubChem BioAssay AID2284059 (EPA ToxCast).)
